PubChem BioAssay AID1049 (The Scripps Research Institute Molecular Screening Center, 2008)
About 780 (0.39%) of roughly 200,000 compounds were called active. The list comes from a sample in which actives are over-represented; it also holds similar structures and randomly drawn compounds. Unmarked numbers belong to inactive results. Rule as the data show it: active = TR-FRET ratio above about 2000; inactive = the rest.

Assay: TR-FRET signal artefacts, primary screen, artefact control for PPARgamma SRC-2 agonist project, biochemical (AID 1049)
Conditions: TR-FRET artefact counter-screen; at 8 µM; active compounds read high

| SMILES | TR-FRET ratio |
| --- | --- |
| COc1ccc(C(=O)NC2CCN(C(=S)NCCc3ccccc3)CC2)cc1 | 1560 |
| Cc1ccccc1-n1nc(C)c2c1N=C1C(Cl)=CC(Cl)=CN1C2c1ccc(C(=O)O)cc1 (centres undefined) | 1440 |
| CC(C)OCCCNC(=S)N1CCC(C(=O)c2ccc3c(c2)OCCO3)CC1 | 1610 |
| COc1cccc(NC(=S)N(Cc2ccc(C)cc2)Cc2ccccn2)c1 | 1700 |
| Nc1c(NCCc2ccccc2)c2ccccc2oc1=O | 1500 |
| Cc1ccc(CNC(=O)COc2ccc3c(c2)CCC3)cc1 | 1560 |
| CCN=C1S/C(=C\c2cc(Br)ccc2OCC(=O)OCC)C(=O)N1CC | 1500 |
| CC(=O)c1ccc(-n2nnnc2SCC(=O)N2CCN(C(=O)c3ccco3)CC2)cc1 | 1580 |
| Cc1ccccc1N1C(=O)C(Oc2ccc(Cl)cc2)C1CNCC1CCCO1 (centres undefined) | 1310 |
| C=CCn1c(-c2sc(-c3ccccc3)nc2C)n[nH]c1=S | 1590 |
| COc1ccc(/C(O)=C2\C(=O)C(=O)N(Cc3ccco3)C2c2ccc(OC)cc2OC)cc1 (centres undefined) | 1620 |
| CC(NC(=S)Nc1ccc(S(N)(=O)=O)cc1)c1ccc2c(c1)OCO2 (centres undefined) | 1640 |
| CCOc1ccc(CCNC(=O)CSc2cc(=O)n(C)c3ccc(Cl)cc23)cc1OCC | 1900 |
| CCN(CCCNC(=O)CSc1cc(=O)n(C)c2cc(Cl)ccc12)Cc1ccccc1 | 2600 (active) |
| CCOC(=O)N/N=C/c1cccnc1 | 1680 |
| CCN(CCn1cccn1)Cc1cn[nH]c1-c1ccc(OC)cc1F | 1510 |
| O=C(/C=C/c1ccccc1[N+](=O)[O-])OC1CCCCC1=O (centres undefined) | 1570 |
| CCn1cc(C(=O)Nc2cc(C)ccc2C)c(=O)c2ccc(C)nc21 | 1650 |
| COc1cc(NC(=O)COC(=O)CSc2ccc3ccccc3c2)c(C)cc1[N+](=O)[O-] | 1450 |
| CCN1CCC2(CCN(Cc3cn[nH]c3-c3ccc(OC)c(F)c3)C2)C1 (centres undefined) | 1730 |
| CC(C)(C)NC(=O)C(=O)NN=C1CCCCCCC1 | 1240 |
| O=C(CSc1cccc2cccnc12)N/N=C/c1cccnc1 | 2120 (active) |
| Cc1ccc(CN(Cc2cccnc2)C(=S)Nc2cccc(Cl)c2C)cc1 | 1420 |

| SMILES | TR-FRET ratio |
| --- | --- |
| Cc1nc2ccccc2cc1OCc1ccc(F)cc1 | 1730 |
| COCCNC(=S)N/N=C/c1c(C)[nH]c2ccccc12 | 1410 |
| Cn1c(-c2sc3cc(C(F)(F)F)cnc3c2-c2ccccc2)n[nH]c1=S | 2810 (active) |
| Cc1cc(C)c2nc(N3CCCC3)c(C#N)cc2c1 | 1740 |
| CC1(C)CC(=O)C/C(=N\NC(=O)c2cccs2)C1 | 1760 |
| O=C(Nc1ccc2oc(-c3ccccc3F)nc2c1)c1ccco1 | 1310 |
| CN(C)C(=O)c1ccc2c(c1)C1C3CCC(C3)C1C(c1ccccc1)N2 (centres undefined) | 1630 |
| Cc1ccccc1-c1n[nH]c(=S)n1/N=C/c1ccc(-c2ccccc2Br)o1 | 2460 (active) |
| C/C(=N\N1CCN(Cc2ccc(C)cc2)CC1)c1ccco1 | 1400 |
| COC(=O)C(C)NC(=O)COc1ccc2ccccc2c1 (centres undefined) | 1440 |
| COc1cccc(NC(=O)CN(C)C(C)C(=O)Nc2ccc(C#N)cc2)c1 (centres undefined) | 1560 |
| Cc1cc2ccccc2n1CCC(=O)O | 1790 |
| COc1cc(C2C(C(=O)c3ccc(C)o3)=C(O)C(=O)N2CCc2ccccc2)ccc1O (centres undefined) | 1530 |
| NC(=NC(=O)c1ccccc1)N1CCOCC1 | 1360 |
| Cc1ccc(/C=N\n2c(-c3ccccc3)n[nH]c2=S)s1 | 1450 |
| N#Cc1ccc(-c2ccc(Cl)cc2)nc1Oc1ccc(F)cc1 | 5180 (active) |
| COc1ccc2c(Cl)c(C(=O)NCc3ccco3)sc2c1 | 1570 |
| CCOC(=O)c1sc(NC(=O)CSc2nnc(-c3ccco3)o2)c(C(=O)OCC)c1C | 1590 |
| Cc1nnc(SCc2cccc(Cl)c2)n(N)c1=O | 1460 |
| Cc1cc(OCC(=O)NC2CCN(C)CC2)ccc1[N+](=O)[O-] | 1540 |
| O=C(NCc1ccco1)c1cc2sccc2n1Cc1ccc(F)cc1 | 1520 |
| COc1ccc(CN2CCCC(CNC(=O)c3ccc(F)cc3)C2)cc1OC (centres undefined) | 1400 |
| Cc1nc(-c2ccccc2)sc1C(=O)/C=C/c1ccccc1 | 1450 |

| SMILES | TR-FRET ratio |
| --- | --- |
| CC(C(=O)N1CCOCC1)N1c2cccc3cccc(c23)S1(=O)=O (centres undefined) | 2090 (active) |
| COc1cc(OC)cc(C(=O)Nc2ccc(S(=O)(=O)Nc3cc(C)on3)cc2)c1 | 1400 |
| Cc1nn(CC#N)c(=O)n1N(C)c1ncc(C(F)(F)F)cc1Cl | 1490 |
| COc1ccccc1C1/C(=C(/O)c2ccc(C)cc2)C(=O)C(=O)N1Cc1ccco1 (centres undefined) | 1510 |
| Cc1ccc(C)c(Cn2cnc3c(oc4ccccc43)c2=O)c1 | 1620 |
| COC(=O)c1ccc(-c2noc(CN(Cc3ccccn3)CC3CCCO3)n2)cc1 (centres undefined) | 1700 |
| O=C(COC(=O)c1c2c(nc3ccccc13)CCCC2)c1ccc(Br)s1 | 2060 (active) |
| CN(C)c1ccnc(Oc2ccc(F)cc2)c1C#N | 1800 |
| O=C(Oc1ccccc1)Oc1ccc2c(c1)oc(=O)c1ccccc12 | 2370 (active) |
| Cc1ccc(C)c(-n2cc(CN3CCN(C(=O)c4ncn[nH]4)CC3)c(-c3ccccc3)n2)c1 | 1390 |
| Cc1cccc2cc(C#N)c(N3CCCC3)nc12 | 1510 |
| COc1ccc2c(Cl)c(-c3nnco3)sc2c1 | 2130 (active) |
| c1ccc(COc2nsnc2N2CCOCC2)cc1 | 1720 |
| COc1cc(OC)cc(-c2nnc(SCC(=O)Nc3ccc(C(=O)O)cc3)s2)c1 | 2010 (active) |
| Cc1ccc2[nH]c(=O)c(CN(CC3COCCO3)C(=O)Nc3ccccc3C)cc2c1 (centres undefined) | 1560 |
| C/C(=N\OCC(=O)Nc1ccc(Br)cc1)c1cccs1 | 1350 |
| Cc1ccccc1N1CCN(CCCOc2ccc3c(C)cc(=O)oc3c2)CC1 | 1510 |
| O=C(/C=C/c1ccc(Cl)cc1Cl)NCc1ccco1 | 1530 |
| CCOC(=O)c1ccc(NC(=O)c2cc(=O)[nH]c3ccccc23)cc1 | 1510 |
| Cc1cccc2cc(CN(Cc3ccc4c(c3)OCO4)Cc3nnnn3C3CCCC3)c(=O)[nH]c12 | 2020 (active) |
| Cc1cc2ccccc2n1CCNC(=O)COc1ccc2ccccc2c1 | 3050 (active) |
| COc1ccc(OC)c(Cc2nnc(CCC(=O)NC3CCCC3)o2)c1 | 1590 |
| COc1cc(/C=C/C(=O)OCC(=O)NC(=O)NCc2ccccc2)ccc1OCC#N | 1430 |

| SMILES | TR-FRET ratio |
| --- | --- |
| COc1cccc(CN2CCNC(=O)C2CC(=O)N(C)CCc2ccccn2)c1 (centres undefined) | 1620 |
| CN(C)c1ccc(N/C=C/C(=O)C(F)(F)F)cc1 | 2200 (active) |
| C/C(N)=C(/C#N)C(=O)COC(=O)c1cc(-c2ccccc2)nc2ccc(Br)cc12 | 1540 |
| CCOC(=O)c1cc2sccc2n1Cc1ccc(C#N)cc1 | 1400 |
| Cc1n[nH]c(=S)n1/N=C/c1ccc(Br)o1 | 1670 |
| Cn1c(=O)cc(SCC(=O)N2CCN(C(=O)c3ccco3)CC2)c2ccccc21 | 2320 (active) |
| CNC(=S)N1N=C(c2ccccc2)CC1c1ccc(Br)cc1 (centres undefined) | 1990 (active) |
| CC(C)NC(=O)CSc1ccccc1C(=O)NCc1ccc2c(c1)OCO2 | 1420 |
| N#CC1(NC(=O)COc2ccc3oc4ccccc4c3c2)CCCCC1 | 1590 |
| O=C(Nc1c2c(nc3ccccc13)CCCC2)c1ccccc1Br | 1590 |
| CCOc1ccc(C(=O)Nc2cccc(-c3ccc4nncn4n3)c2)cc1 | 1400 |
| COc1ccc(C2C(C#N)=C(N)N(c3ncn[nH]3)C3=C2C(=O)CCC3)cc1 (centres undefined) | 1620 |
| O=C(CSCc1ccc(Cl)cc1)N1CCCCC1 | 1510 |
| CCOC(=O)C1(Cc2cccc(OC)c2)CCN(C(C)CC(C)(C)O)CC1 (centres undefined) | 1480 |
| COc1ccccc1C1/C(=C(/O)c2ccc(OC(C)C)cc2)C(=O)C(=O)N1c1cc(C)on1 (centres undefined) | 1930 |
| COc1ccc(NC(=O)c2sc(N3CCOCC3)nc2-c2ccccc2)c(OC)c1 | 1580 |
| NC1=NC(=O)C(Cc2cccc(Cl)c2)S1 (centres undefined) | 1490 |
| CCN(CC)CCCNC(=O)c1cc(-c2cccc(Cl)c2)on1 | 1610 |
| COc1ccc(-c2csc(Cc3nc(O)cs3)n2)cc1 | 1650 |
| COCC(=O)Nc1nnc(COc2ccccc2)s1 | 1270 |
